In PubChem BioAssay AID1030 (National Center for Advancing Translational Sciences (NCATS), 2008):
About 16,000 (7.3%) of roughly 220,000 compounds were called active. Another 25% or so got no clear call; they are omitted. Calls come from the whole dose curve; as a rule, active = well fitted inhibition curve with a large enough effect (not every such curve was filed as active); inconclusive = small, poorly fitted or top-dose-only effect, or another doubt; inactive = no such curve, though single readings can be large or run the other way. The sample as a whole holds a higher share of actives than the screen did.

Target: Aldehyde dehydrogenase 1A1 (Homo sapiens) (UniProt P00352)
Sequence (P00352 whole entry, looked up): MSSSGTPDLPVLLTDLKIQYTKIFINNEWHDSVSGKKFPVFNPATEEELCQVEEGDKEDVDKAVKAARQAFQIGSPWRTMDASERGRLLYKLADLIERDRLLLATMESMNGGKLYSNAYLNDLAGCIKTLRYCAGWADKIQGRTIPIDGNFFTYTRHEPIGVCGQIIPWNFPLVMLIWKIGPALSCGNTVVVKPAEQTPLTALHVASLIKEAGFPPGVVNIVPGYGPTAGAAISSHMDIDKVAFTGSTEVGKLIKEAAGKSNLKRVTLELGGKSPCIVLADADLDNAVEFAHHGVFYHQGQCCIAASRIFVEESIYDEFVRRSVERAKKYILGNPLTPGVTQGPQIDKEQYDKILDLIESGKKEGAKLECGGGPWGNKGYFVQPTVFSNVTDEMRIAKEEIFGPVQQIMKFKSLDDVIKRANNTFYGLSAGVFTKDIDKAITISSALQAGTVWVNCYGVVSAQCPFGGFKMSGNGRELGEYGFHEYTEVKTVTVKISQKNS
Test: qHTS Assay for Inhibitors of Aldehyde Dehydrogenase 1 (ALDH1A1);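 for activity, negative = inhibition: plate controls were no enzyme wells and a reference inhibitor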
Conditions: Purified ALDH1A1, NADH fluorescence, propionaldehyde substrate; series mostly up to 75.3 µM
Potency is the fitted concentration of half-maximal effect.

Potency, active:
CC1CCN(C(=S)c2ccc(-c3ccc(Cl)cc3Cl)o2)CC1 28.2 µM
CCCNS(=O)(=O)c1ccc2c(c1)CCCN2C(C)=O 22.4 µM
COc1ccc2c(CN3CCN(S(=O)(=O)c4cccs4)CC3)cc(=O)oc2c1 14.1 µM
CCOC(=O)N1CCN(CC(=O)Nc2cc(C)nn2-c2nc3ccccc3s2)CC1 15.8 µM
Cc1nn2c(c1-c1ccccc1)N=C(c1ccco1)CC2c1ccccc1 (stereo not drawn) 22.4 µM
CCOC(=O)C1=C(CN2CCc3ccccc32)NC(=O)NC1c1ccc(Cl)cc1 (stereo not drawn) 25.1 µM
O=C(COC(=O)c1ccc(Cl)nc1)NCc1cccs1 8.91 µM
Cc1cccc2cc(CN(Cc3ccc4c(c3)OCO4)Cc3nnnn3C3CCCC3)c(=O)[nH]c12 11.2 µM
O=S(=O)(Nc1ccc(Oc2ncccn2)c(Cl)c1)c1ccc(F)cc1 10 µM
Cc1cccc2c1N(CC(=O)OC(C)C)C(=O)C2=O 0.02 µM
CCCn1c(=S)[nH]c2ccc(C(F)(F)F)cc21 17.8 µM
Cc1ccsc1/C=C1\SC(N2CCOCC2)=NC1=O 14.1 µM
O=C(O)c1cccc(S(=O)(=O)Nc2ccc(O)cc2Sc2nc3ccccc3s2)c1 22.4 µM
CC1=C/C(=N\OS(=O)(=O)c2ccccc2)C=CC1=O 11.2 µM
Cc1cc(C)c2c(-n3cccc3)c(C(=O)NNS(=O)(=O)c3ccc(F)cc3)sc2n1 2.24 µM
CCc1nnc(NC(=O)CSc2nc3c(c(=O)n2-c2ccccc2OC)SCC3)s1 22.4 µM

Potency, inactive:
N#CC1(C#N)C(C(=O)C23CC4CC(CC(C4)C2)C3)C12CCOCC2 (stereo not drawn)
COc1cc([C@H](Cc2ccccc2)NC(C)=O)oc(=O)c1
C=C1c2cc(CC)ccc2NC(=O)N1c1ccc(C)cc1
CCOC(=O)C1(S(=O)(=O)c2ccccc2)CCN(Cc2ccccc2)CC1
Cc1ccc(C(=O)Cn2cccn2)cc1
Cc1ccc(NC2=C(Cl)C(=O)OC2OC(=O)c2ccccc2C)cc1 (stereo not drawn)
Cc1cccc(C(=O)NCC(=O)OCC(=O)N2CC3(C)CC2CC(C)(C)C3)c1 (stereo not drawn)
O=C(NCCCN1CCOCC1)c1ccc([N+](=O)[O-])cc1[N+](=O)[O-]
CC1=C(C(=O)N(C)C)C(c2ccccc2OC(F)F)NC(=O)N1 (stereo not drawn)
CCCc1cc(-c2n[nH]c(=S)n2CC)c2ccccc2n1
CC(Sc1nnnn1C)C(=O)NC(=O)NC1CCCCC1 (stereo not drawn)
O=C(COC(=O)CNC(=O)c1ccco1)Nc1ccc(F)cc1
CCOC(=O)CCCNC(=O)COC(=O)c1cc(Br)c(Br)s1
CC(CCO)Nc1nc2c([nH]1)c(=O)n(C)c(=O)n2C (stereo not drawn)
Cn1ccc(=NC=C(C#N)C#N)c2ccccc21
CCOc1cccc(C(=O)Nc2cccnc2)c1
CSc1ncccc1C(=O)N1CCCC(CCC(=O)NCc2ccccc2F)C1 (stereo not drawn)
Cc1cccc(C)c1OCC(O)CN1CCCCC1 (stereo not drawn)
NC(=O)Nc1ccccc1C(=O)NCCc1ccccc1
CC(C)(C)c1cc(P(=O)(c2ccccc2)c2ccccc2)ccc1O
CC(C)C(=O)Nc1c(O)c2ccccc2[nH]c1=O
Cc1c(NC(=O)CCC2CCCCC2)cc(C(=O)N2CCOCC2)cc1[N+](=O)[O-]
O=C(Nc1nc(-c2cccnc2)cs1)c1ccccc1F
CC(C)(C)C(=O)CCN1C(=O)C2(OCCO2)c2ccccc21
COc1cccc(C(=O)Nc2c3c(nn2-c2cccc(C)c2C)CS(=O)(=O)C3)c1OC
C=CC1(C)CC(=O)C2(O)C(C)(O1)C(OC(C)=O)C(O)C1C(C)(C)CCC(O)C12C (stereo not drawn)
O=C(NCc1ccc2c(c1)OCO2)C1CCCN(S(=O)(=O)c2cccs2)C1 (stereo not drawn)
O=C(/C=C/c1ccc(F)cc1)NCCNC(=O)/C=C/c1ccc(F)cc1
COC(=O)c1c(C(=O)OC)c(-c2cccc(C)c2)n2c1CS(=O)C2 (stereo not drawn)
COc1ccc(/C=N\NC(=O)c2sc(N)nc2C)cc1OC
S=C(Nc1ccc2c(c1)OCO2)N1CCCC1
O=C(COc1ccccc1)NCc1ccc2c(c1)OCO2
COc1ccc(S(=O)(=O)N2CCCCC2)cc1Br
O=C1N/C(=C/c2cccn2-c2ccccc2)C(=O)N1c1cccc(Cl)c1
CCOc1ccc(N(CC(=O)NCCc2ccc(OC)cc2)S(C)(=O)=O)cc1
O=C(Nc1cc(S(=O)(=O)N2CCOCC2)ccc1Cl)c1cc(=O)c2ccccc2o1
Cc1nn(-c2ccccc2)c(=O)c2noc(C)c12
O=C(CSc1nncs1)NC1CCCc2ccccc21 (stereo not drawn)
CN1CCN(NC(=O)c2ccc(S(=O)(=O)N3CCCCCC3)cc2)CC1
Cc1cc(C)c(S(=O)(=O)N2CCOCC2)cc1C
CCN(c1ccccc1)S(=O)(=O)c1cccc(C(=O)O)c1
Cc1ccc(-c2nc3c(cnn3-c3ccccc3)c(=O)o2)cc1
N#Cc1cccc(Nc2c3c(nc4ccccc24)CCCC3)c1
Cc1nnc(SC(C(=O)Nc2cc(Cl)cc(Cl)c2)c2ccccc2)[nH]c1=O (stereo not drawn)
O=S(=O)(NCC1CCCO1)c1ccc2ccccc2c1 (stereo not drawn)
COc1cc(OC)c(C(=O)OCC(=O)N2CC(=O)Nc3ccccc32)cc1OC
Cc1cc(O)c(NC(=O)c2ccc(C)c([N+](=O)[O-])c2)cc1C
CC(C)[C@@H]1NC(=O)[C@H](Cc2ccccc2)NC(=O)[C@@H](CC(=O)O)NC(=O)CNC(=O)[C@H](CCCNC(=N)N)NC1=O
CCc1cc(C(=O)c2ccc(OC)cc2)c(NC(=O)CN2CCN(C)CC2)s1
Cc1ccc(S(=O)(=O)NCC(=O)OCC(=O)N2CCc3ccccc32)cc1
CCOC(=O)C1CCCN(C(=O)COc2ccc(N(C)S(=O)(=O)c3ccc(C)cc3)cc2)C1 (stereo not drawn)
CC(=O)C1=C(C)NC2=C(C(=O)CC(C)(C)C2)C1C (stereo not drawn)
Cc1nnc(SCCCCSc2nnc(C)c(=O)[nH]2)[nH]c1=O
COc1cc2nc(CN(C)Cc3ccc(F)cc3)[nH]c(=O)c2cc1OC
COc1ccc(/C=C(\C#N)C(=O)NCCCn2ccnc2)cc1
O=C(CSc1cccc[n+]1[O-])NCCCc1ccccc1

activity, negative = inhibition, inactive:
COC(=O)CCCC1=CC2=CC(=O)C(C)(OC(=O)c3cccs3)C(=O)C2=CN1c1ccc(CO)cc1 (stereo not drawn) 3.06% [at 13.5 µM]
